Screens deposited in PubChem BioAssay by The Scripps Research Institute Molecular Screening Center.
MOR-DOR ag – agonists of human mu-delta opioid receptor heterodimerization. P35372+P41143. cells, OPRM1-OPRD1 heterodimerization, luminescence. activation, % at 9.3 µM. actives 0.3% (n = 340,000). AID 504326;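 also: 0% = vehicle-treated cells and 100% = reference agonist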
Target sequence (P35372 whole entry, looked up): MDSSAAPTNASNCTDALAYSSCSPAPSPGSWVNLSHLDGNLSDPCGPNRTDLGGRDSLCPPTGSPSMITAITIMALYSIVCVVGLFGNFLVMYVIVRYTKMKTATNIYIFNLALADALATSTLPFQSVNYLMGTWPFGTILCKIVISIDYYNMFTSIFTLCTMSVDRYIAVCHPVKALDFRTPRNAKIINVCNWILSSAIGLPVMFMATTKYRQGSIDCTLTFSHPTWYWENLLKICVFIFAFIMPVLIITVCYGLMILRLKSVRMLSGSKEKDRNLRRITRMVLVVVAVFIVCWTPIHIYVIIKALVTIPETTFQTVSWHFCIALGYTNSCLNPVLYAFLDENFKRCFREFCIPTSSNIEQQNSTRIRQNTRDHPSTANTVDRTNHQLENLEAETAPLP
Target sequence (P41143 whole entry, looked up): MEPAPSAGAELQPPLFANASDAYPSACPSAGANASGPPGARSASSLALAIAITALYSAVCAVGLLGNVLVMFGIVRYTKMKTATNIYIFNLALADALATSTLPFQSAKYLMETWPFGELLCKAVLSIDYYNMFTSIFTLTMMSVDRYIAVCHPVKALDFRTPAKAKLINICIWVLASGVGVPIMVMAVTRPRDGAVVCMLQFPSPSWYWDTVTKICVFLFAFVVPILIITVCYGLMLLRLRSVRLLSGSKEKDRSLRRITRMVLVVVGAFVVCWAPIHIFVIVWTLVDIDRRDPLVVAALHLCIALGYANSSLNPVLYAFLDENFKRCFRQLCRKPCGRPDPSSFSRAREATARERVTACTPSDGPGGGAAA
OPRM1-OPRD1 inv – inverse agonist of human OPRM1-OPRD1 heterodimerization | cell-based MOR-DOR heterodimer luminescence, inverse agonism | inhibition, % at 9.3 µM | actives 0.21% (n = 340,000) | AID 504357; in the data active = inhibition above about 22%, passing the limit was not always enough;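 also: 0% = cells with DMSO and 100% = wells without cells with DMSO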
HTR5A ag ctr – HTR5A agonism, opioid heterodimer counter-screen; P47898; HTR5A agonist assay, luminescence, cell-based; activation, % at 9.3 µM; actives 0.61% (n = 340,000); in the data active = activation mostly above about 9.5%, no sharp cut-off; inactive = mostly below about 7.6%;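 also: 0% = cells with vehicle only and 100% = reference agonist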
HTR5A inv ag – HTR5A inverse agonism, opioid heterodimer counter-screen | inhibition, % at 9.3 µM | actives 0.083% (n = 340,000) | HTR5A cell line, luminescence; in the data active = inhibition mostly above about 23%, no sharp cut-off; inactive = mostly below about 18%;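 also: 0% = cells with DMSO and 100% = no-cell wells with DMSO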
MOR-DOR ag conf – OPRM1-OPRD1 heterodimer agonism, confirmation; activation, % at 9.3 µM; shares compounds with MOR-DOR ag; actives 45% (n = 830); cells, MOR-DOR heterodimerization, luminescence complementation;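 also: 0% = vehicle-treated cells and 100% = reference agonist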
HTR5A ag counter – counter-screen for OPRM1-OPRD1 agonists: human HTR5A agonism; shares compounds with MOR-DOR ag; HTR5A agonist counterscreen, cell luminescence; activation, % at 9.3 µM; actives 8% (n = 830); AID 504905; in the data active = activation above about 17%;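 also: 0% = vehicle-treated cells and 100% = reference agonist response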
The depositor's hits bear a star. In the library only some 1.1% were active in any assay of this set; here they are far more common. Rule as the data show it, unless noted: active = activation above about 18%; inactive = the rest.

Results for Cn1c(=N)n(CC(=O)c2ccc(Br)cc2)c2ccccc21 ?
MOR-DOR ag: 34*; OPRM1-OPRD1 inv: -180; HTR5A ag ctr: 0; HTR5A inv ag: 22; MOR-DOR ag conf: 25*; HTR5A ag counter: 0

What do the screens show for `O=C(Nc1ccc(N2CCN(C(=O)c3ccc(Cl)cc3)CC2)cc1)c1ccc(Br)o1`?
MOR-DOR ag: -1; OPRM1-OPRD1 inv: 5; HTR5A ag ctr: -3; HTR5A inv ag: 8

How did Cc1ccnc(NC(c2ccccn2)c2c(C)[nH]c3ccccc23)c1 (stereo not given) do in these assays?
MOR-DOR ag: 1; OPRM1-OPRD1 inv: -8; HTR5A ag ctr: 4; HTR5A inv ag: -11

What do the screens show for `C/C=C(\C)CN1CCC(n2nccc2NC(=O)CCc2ccccc2)CC1`?
MOR-DOR ag: 20*; OPRM1-OPRD1 inv: -110; HTR5A ag ctr: -4; HTR5A inv ag: 7; MOR-DOR ag conf: 3; HTR5A ag counter: -2

Results for Cc1occc1-c1nnc(SCC(=O)Nc2ccccc2)n1C ?
MOR-DOR ag: -2; OPRM1-OPRD1 inv: 8; HTR5A ag ctr: -2; HTR5A inv ag: -4

How did COc1ccc(CNC(=O)[C@@H]2CC=C[C@@H]3CCN(Cc4ccc(Cl)c(Cl)c4)C(=O)[C@@H]32)cc1 do in these assays?
MOR-DOR ag: -1; OPRM1-OPRD1 inv: 8; HTR5A ag ctr: -4; HTR5A inv ag: 12

What do the screens show for `O=C1CC(C(=O)O)(c2ccccc2)c2cccc(F)c21` (stereo not given)?
MOR-DOR ag: -3; OPRM1-OPRD1 inv: 12; HTR5A ag ctr: 0; HTR5A inv ag: 0

What do the screens show for `CCOC(=O)C1=C(C)N(CCCC(=O)O)C(=O)NC1c1ccccc1OS(=O)(=O)c1ccc(C)cc1` (stereo not given)?
MOR-DOR ag: 62*; OPRM1-OPRD1 inv: -340; HTR5A ag ctr: -2; HTR5A inv ag: 5; MOR-DOR ag conf: 58*; HTR5A ag counter: 5

How did CN(C)C(CNC(=O)/C=C/c1cccc(Cl)c1)c1ccccc1 (stereo not given) do in these assays?
MOR-DOR ag: 275*; OPRM1-OPRD1 inv: inactive; HTR5A ag ctr: -3; HTR5A inv ag: 9; MOR-DOR ag conf: 10; HTR5A ag counter: 6

Results for COc1ccc(OC)c(NC(=O)COC(=O)CCc2nc3ccccc3c(=O)[nH]2)c1 ?
MOR-DOR ag: -3; OPRM1-OPRD1 inv: 18; HTR5A ag ctr: 3; HTR5A inv ag: -12

How did Cc1c(CCOC(=O)c2ccccc2)sc[n+]1CC(=O)c1ccc(Br)cc1 do in these assays?
MOR-DOR ag: 36*; OPRM1-OPRD1 inv: -288; HTR5A ag ctr: 6; HTR5A inv ag: -17; MOR-DOR ag conf: 54*; HTR5A ag counter: -1

What do the screens show for `CCN(c1nc(N)c(C(=O)N=C(N)N)nc1Cl)C(C)C`?
MOR-DOR ag: 51*; OPRM1-OPRD1 inv: -282; HTR5A ag ctr: 2; HTR5A inv ag: -11; MOR-DOR ag conf: 95*; HTR5A ag counter: -3

What do the screens show for `CCN1CCN(c2ccc([N+](=O)[O-])c(Sc3nc4ccccc4[nH]3)c2)CC1`?
MOR-DOR ag: 76*; OPRM1-OPRD1 inv: -457; HTR5A ag ctr: -4; HTR5A inv ag: 10; MOR-DOR ag conf: 69*; HTR5A ag counter: -3

What do the screens show for `O=C1c2cccc3cccc(c23)C(=O)N1c1ccc(O)cc1`?
MOR-DOR ag: 2; OPRM1-OPRD1 inv: -9; HTR5A ag ctr: -2; HTR5A inv ag: 8

How did O=C(NCCCN1CCCC1=O)c1ccc2c(c1)NC(=O)C(N1CCOCC1)S2 (stereo not given) do in these assays?
MOR-DOR ag: -2; OPRM1-OPRD1 inv: 10; HTR5A ag ctr: 0; HTR5A inv ag: -3

How did Cc1ccc(/C=N/NC(=O)c2cccc(S(=O)(=O)Nc3cccc(Cl)c3)c2)o1 do in these assays?
MOR-DOR ag: 19*; OPRM1-OPRD1 inv: -96; HTR5A ag ctr: 0; HTR5A inv ag: 16; MOR-DOR ag conf: 22*; HTR5A ag counter: 10

How did COc1ccc(C2Nc3ccccc3C(=O)N2c2ccccc2)cc1CSc1ccccn1 (stereo not given) do in these assays?
MOR-DOR ag: 27*; OPRM1-OPRD1 inv: -139; HTR5A ag ctr: 0; HTR5A inv ag: -3; MOR-DOR ag conf: 28*; HTR5A ag counter: -2

How did CC(=O)NS(=O)(=O)c1ccc(NC(=O)CN2C(=O)C3C4C=CC(C4)C3C2=O)cc1 (stereo not given) do in these assays?
MOR-DOR ag: -3; OPRM1-OPRD1 inv: 15; HTR5A ag ctr: 0; HTR5A inv ag: -8

Results for CCOc1ccccc1NC(=O)CSc1nnc(CCC(=O)Nc2ccccc2F)n1C ?
MOR-DOR ag: -2; OPRM1-OPRD1 inv: 10; HTR5A ag ctr: 6; HTR5A inv ag: -16

How did NC(=O)C1CCN(CC(=O)Nc2cc(S(=O)(=O)N3CCOCC3)ccc2N2CCCC2)CC1 do in these assays?
MOR-DOR ag: -1; OPRM1-OPRD1 inv: 3; HTR5A ag ctr: 5; HTR5A inv ag: -19

Results for CCOC(=O)C1(CCOc2ccccc2)CCN(Cc2cccc(OC)c2)CC1 ?
MOR-DOR ag: 19*; OPRM1-OPRD1 inv: -93; HTR5A ag ctr: 1; HTR5A inv ag: -5; MOR-DOR ag conf: 1; HTR5A ag counter: 93*

What do the screens show for `COc1ccc(CC(=O)c2cc(OC)c(OC)cc2CC(=O)O)cc1OC`?
MOR-DOR ag: -4; OPRM1-OPRD1 inv: 20; HTR5A ag ctr: 1; HTR5A inv ag: -2

Results for NC[C@H](Cc1ccccc1)NCCCCC1CCCCC1 ?
MOR-DOR ag: 1; OPRM1-OPRD1 inv: -4; HTR5A ag ctr: -1; HTR5A inv ag: -14

How did Cc1cccc(C(=O)NCCC(=O)Nc2ccc(C#N)cc2)c1 do in these assays?
MOR-DOR ag: 1; OPRM1-OPRD1 inv: -6; HTR5A ag ctr: -3; HTR5A inv ag: 7

How did Cc1ccc(C)c(-n2cc(CNCCc3cnccn3)c(-c3ccccc3)n2)c1 do in these assays?
MOR-DOR ag: 54*; OPRM1-OPRD1 inv: -275; HTR5A ag ctr: 8; HTR5A inv ag: -25; MOR-DOR ag conf: 79*; HTR5A ag counter: -1

How did Fc1ccc(/C=C\c2nccc3c2[nH]c2ccccc23)cc1 do in these assays?
MOR-DOR ag: 19*; OPRM1-OPRD1 inv: -87; HTR5A ag ctr: 8; HTR5A inv ag: -17; MOR-DOR ag conf: 33*; HTR5A ag counter: 37*

Results for O=C(CN1C(=O)COc2ccc(S(=O)(=O)N3CCCCCC3)cc21)NCc1ccc(F)cc1 ?
MOR-DOR ag: -2; OPRM1-OPRD1 inv: 13; HTR5A ag ctr: -4; HTR5A inv ag: 11

How did Cc1nc2nc(C)n(CCN3CCOCC3)c(=O)c2c(-c2cccc([N+](=O)[O-])c2)c1C(=O)CCCCCCCCCCN1CCC(c2ccccc2)(c2ccccc2)CC1 do in these assays?
MOR-DOR ag: 26*; OPRM1-OPRD1 inv: -113; HTR5A ag ctr: 8; HTR5A inv ag: -29; MOR-DOR ag conf: 131*; HTR5A ag counter: 6
